# USP8 inh – inhibitors of human USP8 deubiquitinase | Ubiquitin carboxyl-terminal hydrolase 8 (Homo sapiens), P40818 | purified USP8, Ub-rhodamine cleavage fluorescence, 30 min | inhibition, % at 20 µM | 47,000 tested, 4.2% active | AID 1645853, 2021
# USP17 block – inhibitors of human USP17 deubiquitinase; inhibition, % at 50 µM; 47,000 tested, 6.5% active; purified USP17, Ub-rhodamine cleavage fluorescence, 3 h
# USP28 inh – inhibitors of human USP28 deubiquitinase; AID 1645857, 2021; inhibition, % at 25 µM; 47,000 tested, 3% active; purified USP28, Ub-rhodamine cleavage fluorescence, 30 min
# Target sequence (Q96RU2 whole entry, looked up): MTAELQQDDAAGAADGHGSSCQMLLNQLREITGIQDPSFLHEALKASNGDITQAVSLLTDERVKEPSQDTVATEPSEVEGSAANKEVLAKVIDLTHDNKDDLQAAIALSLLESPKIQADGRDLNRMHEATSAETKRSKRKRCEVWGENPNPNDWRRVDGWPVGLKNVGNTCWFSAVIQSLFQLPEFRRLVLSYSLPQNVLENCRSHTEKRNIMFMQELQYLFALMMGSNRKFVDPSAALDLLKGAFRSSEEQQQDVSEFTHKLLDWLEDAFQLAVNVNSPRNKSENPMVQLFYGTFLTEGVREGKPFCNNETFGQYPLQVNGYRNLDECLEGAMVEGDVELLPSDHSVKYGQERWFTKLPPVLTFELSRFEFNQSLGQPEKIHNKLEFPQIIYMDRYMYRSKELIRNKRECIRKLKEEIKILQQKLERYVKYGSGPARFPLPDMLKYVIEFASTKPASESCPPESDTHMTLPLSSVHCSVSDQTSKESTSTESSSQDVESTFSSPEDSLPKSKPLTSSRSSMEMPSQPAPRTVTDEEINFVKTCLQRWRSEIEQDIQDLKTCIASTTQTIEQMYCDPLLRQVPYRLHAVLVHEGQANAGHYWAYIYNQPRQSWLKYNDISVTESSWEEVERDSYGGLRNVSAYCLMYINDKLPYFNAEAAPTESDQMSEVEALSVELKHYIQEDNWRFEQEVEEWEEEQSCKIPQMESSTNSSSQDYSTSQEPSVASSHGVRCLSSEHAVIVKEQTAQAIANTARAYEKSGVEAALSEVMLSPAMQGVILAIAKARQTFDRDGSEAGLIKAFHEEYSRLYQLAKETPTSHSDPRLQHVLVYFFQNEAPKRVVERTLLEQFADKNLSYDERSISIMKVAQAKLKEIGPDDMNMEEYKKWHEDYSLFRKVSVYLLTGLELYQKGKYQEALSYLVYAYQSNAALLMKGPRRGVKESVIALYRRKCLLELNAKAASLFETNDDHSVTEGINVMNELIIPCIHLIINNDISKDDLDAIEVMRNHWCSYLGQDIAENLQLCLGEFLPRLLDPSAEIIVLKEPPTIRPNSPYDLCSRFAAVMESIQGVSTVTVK
# USP10 inh – inhibitors of human USP10 deubiquitinase. Ubiquitin carboxyl-terminal hydrolase 10 (Homo sapiens), Q14694. purified USP10, Ub-rhodamine fluorescence, 60 min. inhibition, % at 20 µM. 47,000 tested, 1.1% active
# USP30 block – inhibitors of human USP30 deubiquitinase. Ubiquitin carboxyl-terminal hydrolase 30 (Homo sapiens), Q70CQ3. purified USP30, Ub-rhodamine cleavage fluorescence. inhibition, % at 25 µM. 47,000 tested, 5.3% active. AID 1645860, 2021
# A number is an active result; . = inactive; / = not tested or not shown. Rows were chosen to be rich in hits. Some 13% of all compounds tested hit in one or more screens of this group. No stated cut-off is given here; in the data, active means inhibition above about 30%; inactive means the rest.
SMILES,USP8 inh,USP17 block,USP28 inh,USP10 inh,USP30 block
Cc1ccc(C)c(NC(=O)CSc2nnc(Cc3cccn3C)n2CCc2ccccc2)c1,.,.,.,.,.
Cc1ccc(-c2ccc(C#N)c(SCc3ccccc3)n2)cc1,.,.,.,.,.
CC(C)CN1Cc2c(C(=O)N3CCCC3)ncn2-c2ccccc2S1(=O)=O,.,.,.,.,.
CC(Nc1ccccc1Oc1ccccc1)C(=O)N1CC(=O)Nc2ccccc21 (stereo not drawn),.,.,37,.,.
O=c1cc(-c2ccc(O)c(O)c2)oc2cc(O[C@@H]3O[C@H](CO)[C@@H](O)[C@H](O)[C@H]3O)cc(O)c12,.,84,90,52,91
COCCN(C1CCN(C)CC1)S(=O)(=O)c1ccc(NC(=O)c2c(F)cccc2F)cc1,.,.,.,.,.
O=C(CCC1CCCCC1)N1CCN(c2ncnc3c2nnn3Cc2ccccc2)CC1,.,.,.,.,32
CCOc1ccc2c(c1)c(=O)c(C(=O)c1ccc(C)cc1)cn2CC(=O)Nc1ccc(C)cc1,95,.,.,62,.
Cc1cc(NS(=O)(=O)c2ccc(NC(=O)c3ccc(N4CCCC4)c([N+](=O)[O-])c3)cc2)no1,.,.,.,31,.
Cc1c(OCc2ccccc2)noc1C1CCN(C(=O)CCN)CC1,.,.,41,.,.
O=C(Nc1ccc2c(c1)OCCO2)C1CCN(C(=O)c2ccccc2)CC1,.,.,76.2,.,.
O=C(Nc1ccc2[nH]c(=O)[nH]c2c1)c1cc2c(s1)CCCCC2,53,.,.,.,.
COc1ccc2cc1Oc1cc(ccc1OC)C(O)C13SSC4(C(=O)N1C)C(O)C1=COC=CC(OC2=O)C1N4C3=O (stereo not drawn),.,.,.,.,73.1
COc1ccccc1OCC(=O)NCc1cc(-c2ccc(F)cc2)on1,.,.,.,.,.
Cc1nc2ccc(Cl)cn2c(=O)c1NC(=O)Cc1ccccc1,.,.,.,.,.
CC(=O)c1cccc(NC(=O)c2cc(-c3ccccc3)nc3c(C)c(Cl)ccc23)c1,.,.,.,.,.
COc1ccc(CNc2nc3c(C)cccc3cc2-c2noc(C)n2)c(OC)c1,.,.,.,.,.
COc1ccc(NC(=O)COc2cccc3c2CCN(Cc2cccnc2)C3=O)c(OC)c1,.,.,.,.,.
Cc1cc(/C=C2\C(=N)N3N=CSC3=NC2=O)c(C)n1-c1cccc(F)c1,.,.,.,.,.
CC(C)c1noc(-c2ccn3c(CC(=O)Nc4ccccc4)nnc3c2)n1,40,.,.,.,.
CN1CCN(c2ccc(-c3nc(-c4ccc(F)cc4)no3)nn2)CC1,.,.,.,.,.
COc1ccc(C(C(=O)NC2CCCC2)N(C(=O)Cn2nnc(-c3ccc(C)o3)n2)c2ccccc2C)cc1 (stereo not drawn),.,.,.,.,.
CCOc1ccc(CNC(=O)C2CCCN(c3nc4ccc(C)cc4[nH]3)C2)cc1 (stereo not drawn),.,.,.,.,.
Cc1sc(NC(=O)CN(C)C2CCCCC2)nc1-c1ccc2c(c1)CCN2C(=O)C1CCCCC1,.,.,.,.,.
CC1=CN2C(=N)/C(=C/c3cn(Cc4ccccc4C)c4ccccc34)C(=O)N=C2S1,.,.,.,.,.
SMILES,USP8 inh,USP17 block,USP28 inh,USP10 inh,USP30 block
Cc1ccc(C)c(N2C(=O)CN(S(C)(=O)=O)CC2(C)C(=O)NC2CCCCC2)c1 (stereo not drawn),.,.,.,.,.
O=C(c1ccc(F)cc1)c1c[nH]c2cc3c(cc2c1=O)OCO3,.,.,.,.,.
Cc1c(Cl)cccc1NC(=O)Cn1cc(C(=O)C2CC2)c2ccccc21,86,.,.,49,.
CCOC(=O)c1cccc(N=Cc2sc(O)c3ccccc23)c1,.,.,.,.,.
Cn1ncc2c1CCCN(C(=O)Cc1ccc(Cl)cc1)C2,.,.,.,.,.
O=C(Cn1cc(C(=O)c2ccc(Cl)cc2)c(=O)c2cc(F)ccc21)Nc1ccc(F)c(F)c1,.,.,.,.,.
CCOc1ccccc1NC(=O)Cn1c(=O)n(CCCC(=O)NCc2ccc(C)cc2)c(=O)c2sccc21,47,83,36,56,37
COc1ccc(-c2nc(CNC(=O)COc3ccc(C)cc3)cs2)cc1,.,57.3,.,.,.
Cc1ccccc1S(=O)(=O)N1CCCCCC1c1sccc1C (stereo not drawn),.,.,.,.,.
Cn1c(O)c(C2=Nc3ccccc3SC(c3cccc(O)c3)C2)c(=O)n(C)c1=O (stereo not drawn),.,.,.,.,.
CCc1nc(-c2csc(S(=O)(=O)Nc3ccccc3C)c2)no1,.,.,.,.,.
Cc1ccc(S(=O)(=O)Nc2cccc(Cl)c2)cc1NC(=O)CCc1ccccc1,.,.,.,.,.
CCOC(=O)c1c(C)nc2n(Cc3ccccc3)c3ccccc3n12,.,.,.,.,61
OC(COc1ccc2c(c1)OCO2)CN1CCOCC1 (stereo not drawn),.,.,.,.,.
O=C(NCc1ccccc1Cl)c1ccc(-c2ccc(N3CCCC3)nn2)cc1,.,42,.,.,.
COc1ccccc1CC(=O)N[C@@H](C)c1nc2cc(-c3ccccc3F)ncn2n1,.,.,.,.,39
Cc1ccc(N2CCCn3c2nc2c3c(=O)n(CCCc3ccccc3)c(=O)n2C)cc1,.,.,.,.,.
Fc1cc2c(c(CSc3nnc4ccccn34)c1)OC(c1ccccc1)OC2 (stereo not drawn),49,.,.,.,.
COc1ccc(-c2cc(C(=O)NC3CCCc4ccccc43)[nH]n2)cc1 (stereo not drawn),.,/,.,.,.
COc1ccc(C(=O)Nc2cc3c4c(c2)C(C)C(=O)N4CCC3)cc1 (stereo not drawn),.,.,52,.,.
CC(C)c1ccc(C(C(=O)NC2CCCCC2)N(C(=O)c2cnccn2)c2cccc(F)c2)cc1 (stereo not drawn),30,.,.,.,66
CC(C)(C)Cc1nnc(-c2cnc3onc(C4CCCC4)c3c2)o1,35,.,.,.,.
Cc1ccc(NC(=O)CSc2nc3c(cc2C#N)C(=O)CCC3)cc1,.,55,.,.,.
O=C(CN1C(=O)C(c2ccccc2)Oc2cccnc21)NCCCN1CCCCCC1 (stereo not drawn),.,41,.,.,.
O=C(Nc1ccc2c(c1)OCCO2)Nc1ccc2nc3n(c(=O)c2c1)CCCC3,.,31.8,68.2,.,.
Cc1ccc(-c2nnc(SCc3noc(CCC(=O)Nc4ccccc4)n3)o2)cc1,.,.,.,.,40
O=c1c(Nc2cccc(F)c2)nc2ccncc2n1Cc1ccccc1,.,66.6,.,.,.

# Source: PubChem BioAssay
